From PubChem BioAssay
Activity calls are given as the source filed them.

Experiments:
[1] = A549 cell viability effects, profiling panel, calcein-AM fluorescence, 48 h, basal (AID 1162); conditions: higher = more signal
[2] = adipocyte viability effects, profiling panel, cell-based, 3T3-L1 adipocytes, calcein-AM fluorescence, 48 h, basal (AID 1163); conditions: 3T3-L1 adipocytes viability, higher = more signal
[3] = HepG2 cell viability effects, profiling panel, calcein-AM fluorescence, 48 h, basal (AID 1164); conditions: higher = more signal
[4] = MM1S cell viability effects, profiling panel, calcein-AM fluorescence, 48 h, basal (AID 1165); conditions: higher = more signal;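 note: viability of MM1S multiple myeloma cells under basal unstimulated conditions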
[5] = basal RPMI8226 viability, no added stimulus, profiling panel, cell-based, calcein-AM fluorescence, 48 h, PK04 Diversity Set (AID 1166); conditions: RPMI8226 myeloma viability, higher = more signal;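 note: cells grown under basal conditions without added stimulus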
[6] = basal HepG2 mitochondrial membrane potential changes, profiling panel, cell-based, JC-1 fluorescence, 24 h, 100 nL compound (AID 1167); conditions: higher = more signal
[7] = basal 3T3-L1 adipocyte mitochondrial potential changes, profiling panel, cell-based, JC-1 fluorescence, 3T3-L1 adipocytes, 24 h, 100 nL compound (AID 1168); conditions: JC-1 mitochondrial fluorescence, higher = more signal, called active from +8 up or from −8 down
[8] = basal RPMI8226 mitochondrial membrane potential changes, profiling panel, cell-based, JC-1 fluorescence, 24 h, 100 nL compound (AID 1169); conditions: RPMI8226 myeloma, JC-1 mitochondrial potential fluorescence, higher = more signal
[9] = basal MM1S mitochondrial membrane potential changes, profiling panel, cell-based, JC-1 fluorescence, 24 h, 100 nL compound (AID 1170); conditions: higher = more signal
[10] = A549 lung cancer cell viability effects, profiling panel, resazurin fluorescence, 24 h, PK04 Diversity Set (AID 1171); conditions: higher = more signal, called active from +8 up or from −8 down
Note: test concentration not given here.

Structure (SMILES)	z-score [1]	z-score [2]	z-score [3]	z-score [4]	z-score [5]	z-score [6]	z-score [7]	z-score [8]	z-score [9]	z-score [10]
[N-]=[N+]=Nc1ccccc1C[C@]1(C(=O)O)N=C(c2ccc(OCCCO)cc2)O[C@H]1c1ccccc1	0.855	-0.221	1.28	0.565	0.272	-0.924	-0.297 (inactive)	-0.954	-0.547	-0.605 (inactive)
CCOC(=O)C[C@H]1[C@H](OC(=O)c2ccccc2-c2ccccc2)[C@@H](NC(=O)c2ccccc2)c2cc(OCCCO)ccc2N1C(=O)c1ccccc1	-0.164	-0.603	-0.56	-0.162	-0.559	-0.127	-0.0812 (inactive)	-0.485	0.318	-0.336 (inactive)
[N-]=[N+]=NCc1ccccc1C[C@]1(C(=O)N2CCOCC2)COC(c2ccc(OCCCO)cc2)=N1	0.0386	0.926	0.383	-3.46	-2.89	1.72	0.665 (inactive)	-0.843	-0.968	-0.36 (inactive)
[N-]=[N+]=NCc1ccccc1[C@H]1OC(c2ccc(OCCCO)cc2)=N[C@@]1(Cc1ccccc1)C(=O)NCCN1CCOCC1	0.526	1.06	0.688	-2.51	-1.2	1.51	-0.0131 (inactive)	-0.815	0.45	1.19 (inactive)
CCOC(=O)C[C@H]1[C@H](OC(=O)c2cc3ccccc3oc2=O)[C@@H](NC(=O)c2ccc3ccccc3c2)c2cc(OCCCO)ccc2N1C(=O)Cc1ccc(OC)cc1	-0.103	0.528	-0.425	0.226	0.0557	-0.527	0.06 (inactive)	-0.229	0.0571	0.379 (inactive)
O=C(CS)NCCCCCNC(=O)[C@@H]1C[C@@H]2C(=O)N[C@@H](Cc3ccccc3)C(=O)N2[C@@H]1c1cccc(OCCO)c1	0.688	-0.284	1.18	0.57	0.521	1.51	0.19 (inactive)	-0.203	-0.156	-0.488 (inactive)
CCCCC=C[C@@H](NC(=O)c1ccccc1)c1ccccc1	-1.07	-0.417	-1.02	-0.842	-2.29	0.18	-1.04 (inactive)	0.135	-0.434	0.962 (inactive)
CN(C)CCCC[C@@H]1NC(=O)[C@@H]2C[C@H](C(=O)O)[C@H](c3cccc(OCCO)c3)N2C1=O	0.0184	0.13	0.201	0.238	0.312	1.05	-0.864 (inactive)	-0.804	0.174	0.593 (inactive)
[N-]=[N+]=NCc1ccccc1[C@@H]1OC(c2ccc(OCCCO)cc2)=N[C@]1(Cc1ccccc1)C(=O)NCCN1CCOCC1	0.239	1.09	0.91	-0.887	0.185	1.14	0.69 (inactive)	-0.191	0.424	1.26 (inactive)
C=CCNC(=O)[C@H]1[C@@H]2C(=O)O[C@@H](c3ccccc3)[C@@H](c3ccccc3)N2[C@@H](c2ccc(OCCO)cc2)[C@]12C(=O)Nc1ccc(C#CCNC(N)=O)cc12	0.292	1.63	-0.529	-1.41	-0.062	-1.11	-0.657 (inactive)	-0.0816	0.938	-0.805 (inactive)
CCCCC(=C=CC[C@H](O)c1ccc(OCCO)cc1)C[C@H](O)c1cc(Cl)cc(Cl)c1O	-0.217	-0.185	-0.197	-3.34	-2.76	-2.43	-0.368 (inactive)	-0.773	-0.349	1.17 (inactive)
CN1C(=O)[C@@]2(Cc3ccccc3)N=C(c3ccc(OCCCO)cc3)O[C@H]2c2ccccc21	-1.11	-0.597	-1.61	-2.71	-4.45	0.384	1.69 (inactive)	-1.26	-1.89	-0.788 (inactive)
[N-]=[N+]=Nc1ccccc1[C@@H]1OC(c2ccc(OCCCO)cc2)=N[C@]1(Cc1ccccc1)C(=O)NCc1ccccc1	-1.17	-0.0535	-2.13	-3.35	-3.8	-2.02	0.976 (inactive)	-1.14	-2.59	-1.48 (inactive)
COCCOC(=O)N1C(=O)[C@@]2(c3cc(C#CCC(C(=O)OC)C(=O)OC)ccc31)[C@H](C(=O)NC[C@H](O)c1ccccc1)[C@H]1C(=O)O[C@H](c3ccccc3)[C@H](c3ccccc3)N1[C@@H]2c1ccc(OCCO)cc1	-0.248	0.951	0.583	0.152	-1.87	-0.684	0.407 (inactive)	-0.854	-0.724	-0.873 (inactive)
